Assay outcomes: PubChem BioAssay, Sanford-Burnham Center for Chemical Genomics
Shown are actives, neighbours in structure and some others; about 2.6% of the full set was active somewhere.
MLLE-PAM2 inh = blocks PAM2 peptide binding to the PABP1 MLLE domain; hit rate 0.36% among 360,000; P11940; AID 588489; inhibition, % at 20 µM; GST-MLLE / FITC-PAM2 fluorescence polarization; in the data active = inhibition above about 35%, passing the limit was not always enough;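 also: plate controls were DMSO wells with GST-MLLE for no effect and wells lacking GST-MLLE protein for full effect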
CRFR2-BP antag = blocks CRF-induced signaling of the CRF-BP/CRF-R2 complex | HEK293 CRF-R2/CRF-BP, CRF-induced calcium fluorescence | inhibition, % at 11.8 µM | hit rate 0.59% among 350,000;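 active = inhibition of the ligand-induced calcium signal above about 50% at the single tested concentration, limit read from the data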
PABP polyA inh = blocks human PABP binding to poly(A) RNA | inhibition, % at 35 µM | AID 2014 | hit rate 1% among 290,000 | fluorescence polarization | P11940;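 also: calls also rest on retests at 20 µM and on dose response follow-up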
eIF4H FP inh = inhibitors of RNA binding by human eIF4H. Q15056. eIF4H fluorescence polarization binding assay. inhibition, % at 35 µM. AID 2012. hit rate 0.94% among 290,000;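 also: calls also rest on retests at 20 µM and on dose response follow-up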
PHOSPHO1 block = blocks human PHOSPHO1 phosphatase activity; Q8TCT1; recombinant PHOSPHO1, absorbance phosphatase assay; inhibition, % at 13.3 µM; hit rate 1.1% among 290,000; AID 1565; in the data active = inhibition above about 60%
Target sequence (Q8TCT1 whole entry, looked up): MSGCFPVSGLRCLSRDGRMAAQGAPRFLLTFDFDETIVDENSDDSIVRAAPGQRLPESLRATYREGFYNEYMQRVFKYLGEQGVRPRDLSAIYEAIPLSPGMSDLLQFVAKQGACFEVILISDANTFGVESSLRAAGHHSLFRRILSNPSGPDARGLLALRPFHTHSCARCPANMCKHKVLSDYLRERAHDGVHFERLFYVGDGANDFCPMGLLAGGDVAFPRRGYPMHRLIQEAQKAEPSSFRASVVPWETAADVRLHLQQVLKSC
Active calls of the source: *; . = no result given; + = active, no number. Unless noted, no rule for the calls is given here.

SMILES | MLLE-PAM2 inh | CRFR2-BP antag | PABP polyA inh | eIF4H FP inh | PHOSPHO1 block
COc1ccc([N+](=O)[O-])cc1/C=N/NC(=O)CNC(=O)C(c1ccccc1)c1ccccc1 | -3 | -6 | + | 84* | 0
CC(C)N(C1=N/C(=C\c2ccco2)C(=O)N1c1ccccc1)C(C)C | -8 | -6 | 116 | 116 | 28
COc1ccc(/C=C2\SC(=S)N(c3cccnc3)C2=O)cc1 | 18 | 1 | -5 | 2 | 30
COc1ccc(/C=C/C(=O)NCc2cn(C)nc2C)cc1COc1ccc(Cl)cc1Br | 5 | 92* | 2 | 0 | 1
Cc1ccc(NS(=O)(=O)c2ccc(C)c(NC(=O)c3ccc(S(=O)(=O)N4CCCCCC4)cc3)c2)c(C)c1 | 11 | -14 | . | . | .
CCOc1ccc(CNC(=O)Cn2ccc3cc(S(=O)(=O)N4CCCC4)ccc32)cc1 | 9 | 3 | -2 | -14 | 14
S=c1[nH]nc(C2CC2)n1Cc1ccco1 | -12 | 11 | -10 | -9 | 81*
CCn1c(O)c(N=NC(=O)CNc2cccc(C)c2)c2ccccc21 | 5 | -6 | 6 | -6 | -5
CCOc1ccc(C2Nc3cccc4cccc(c34)N2)cc1OC | -11 | -29 | 11* | 103* | -2
C/C(=N\NC(=O)c1ccc(Cl)cc1)c1ccc(Br)s1 | -5 | -11 | -4 | 4 | 22
COc1ccc(C2CC(=O)c3cnc(NC(=O)c4ccco4)nc3C2)cc1 (centres undefined) | -5 | 4 | -12 | -8 | 13
CCOc1ccc(N2C(=O)CSC2=S)cc1 | 16 | 11 | 2 | 2 | .
O=[N+]([O-])c1cccc(-c2nc(-c3ccccn3)no2)c1 | 1 | 59* | 2 | -12 | 16
COc1cccc(CN(C)C(=O)c2cc(COc3c(F)cccc3F)on2)c1 | -10 | 33 | 4 | -5 | 23
CCOC(=O)C1(C)CCN1C(=O)c1cccs1 (centres undefined) | 13 | . | . | . | .
CCCn1nc([N+](=O)[O-])c(C(C#N)c2nc3ccccc3o2)c(Cl)c1=O (centres undefined) | -94 | 74* | 3 | 2 | 17
c1ccc2c(c1)oc1c(NCCCn3ccnc3)ncnc12 | 3 | 17 | 11 | 5 | 72*
N#C/C(=C/c1ccc(N2CCOCC2)c([N+](=O)[O-])c1)C(N)=O | 3 | 1 | 1.5* | 62* | 12
CCc1nc2ccccc2c(C(=O)OC2CCOC2=O)c1C (centres undefined) | -11 | -1 | -2 | -5 | -7
Brc1ccccc1C1=Nn2c(nnc2-c2ccccc2)SC1 | 8 | -32 | -1 | -5 | 83*
COc1ccc(Cl)cc1Nc1nc(-c2sc(NC(=O)CC(C)C)nc2C)cs1 | -16 | -22 | -14 | -13 | 94*
O=C(COC(=O)c1cnc(Cl)c(Cl)c1)NCCC1=CCCCC1 | -3 | 86* | 18 | -15 | 15
COC(=O)C1=CN(CCCN2CCCC2=O)C=C(C(=O)OC)C1c1cccs1 | 10 | -6 | 4 | -4 | 3
CCCN1CCN(C2CCCCC2NS(=O)(=O)c2ccccc2)CC1 (centres undefined) | 7 | 10 | -7 | 2 | 32
CC1=C(C(=O)Nc2cc(C(=O)NCc3ccccc3)ccc2C)SCCO1 | 4 | 7 | . | . | .
SMILES | MLLE-PAM2 inh | CRFR2-BP antag | PABP polyA inh | eIF4H FP inh | PHOSPHO1 block
CC(C)c1ccc(NS(=O)(=O)c2ccc(-n3cccn3)cc2)cc1 | 15 | -24 | 74* | 88* | 10
CC(C)n1c(SCC(=O)Nc2nncs2)nnc1C1CC1 | 8 | 0 | 5 | -5 | 24
Cc1ccccc1-c1n[nH]c(=S)n1/N=C/C=C/c1ccco1 | 0 | 7 | 41* | 82* | 44
Cc1ccc(-c2ccc(/C=N/NC(N)=S)o2)cc1 | 17 | -15 | -4 | -2 | -98
COc1cc(OC)nc(-n2ncc(Br)c(Br)c2=O)n1 | -23 | 34 | 12 | -2 | 13
C/C=C/c1ccc2c(c1)O[C@@H](CN(C)C(=O)c1ccc(F)cc1)[C@@H](C)CN([C@H](C)CO)S2(=O)=O | -6 | 2 | . | . | .
Cc1cc(C)cc(CC(=O)N2CCC2(C)C(=O)NS(=O)(=O)c2ccc(Br)cc2)c1 (centres undefined) | 6 | . | . | . | .
Cc1c(C=O)c2ccccn2c1C(=O)c1cccs1 | 32 | 1 | 16* | 94* | -12
CCc1ccc(S(=O)(=O)/N=C2\C=CC(=O)c3ccccc32)cc1 | . | . | -2 | -1 | 11
CCc1nc2ccc(C(=O)N3CCN(S(=O)(=O)CC)CC3)cn2c1N(CC)CCOC | 11 | . | . | . | .
